# TbPYK inhibitor = T. brucei pyruvate kinase inhibition | TbPYK enzyme, Kinase-Glo Plus ATP luminescence, 45 min | 0.12% of 410,000 active | Q57TT1 | Potency, µM (series often up to 76.8 µM), without a hit: at the highest dose activity, negative = inhibition, actives largely listed as inhibitors; further: potency means the concentration at half of the fitted maximal effect; on the % scale 0 is the no-effect control and ±100 the full control effect; nearly all actives have a fitted effect of over 50% in size
#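 Assay buffer: 50 mM TEA pH 7.2, 100 mM KCl, 10 mM MgCl2, 0.05% BSA, 0.01% Tween-20. Pyruvate kinase from T. brucei plus substrate met compound, then ADP (130 uM final). Luminescence was read post 45 min RT.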
# LmPK inhibitor = LmPK (Leishmania mexicana) enzyme inhibition; Q27686; purified LmPK, Kinase-Glo ATP luminescence, 1 h; Potency, µM (series often up to 57.5 µM), for inactives: at the top dose activity change, negative = inhibition, hits mostly inhibitors; 0.37% of 290,000 active; AID 1721; further: potency means the concentration at half of the fitted maximal effect; on the % scale 0 is the no-effect control and ±100 the full control effect
# Target sequence (Q27686 whole entry, looked up): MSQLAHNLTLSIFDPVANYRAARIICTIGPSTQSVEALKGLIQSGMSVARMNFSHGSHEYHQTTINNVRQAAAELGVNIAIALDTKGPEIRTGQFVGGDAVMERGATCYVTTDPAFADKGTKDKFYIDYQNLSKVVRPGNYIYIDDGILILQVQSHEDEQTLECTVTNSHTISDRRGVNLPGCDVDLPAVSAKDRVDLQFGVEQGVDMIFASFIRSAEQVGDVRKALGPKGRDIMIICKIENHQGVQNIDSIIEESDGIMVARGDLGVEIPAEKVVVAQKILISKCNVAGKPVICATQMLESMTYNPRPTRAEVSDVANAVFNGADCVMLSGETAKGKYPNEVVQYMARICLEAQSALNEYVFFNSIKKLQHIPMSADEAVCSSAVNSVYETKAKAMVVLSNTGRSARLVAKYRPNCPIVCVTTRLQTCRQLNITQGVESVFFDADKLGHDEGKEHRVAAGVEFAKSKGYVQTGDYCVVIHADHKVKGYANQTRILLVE
#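 ATP generated from ADP (0.1 mM) and PEP (0.5 mM) by 0.1 nM LmPK over 1 h at room temperature (pH 7.2 imidazole buffer) was detected by coupled luciferase luminescence. Values were normalized to uninhibited and no-enzyme wells.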
# Cycloheximide cs = counter-screen hit for Shiga toxin inhibitors, cycloheximide. max response, %. 12% of 300,000 active. AID 2314. cell reporter, cycloheximide protein synthesis inhibition counterscreen; in the data active means max response mostly above about 13%, no sharp cut-off; inactive means mostly below about 14%; further: read at 38.3 µM for the half of the compounds with a filed dose; 0% is about no effect
# FBPA Giardia inh = inhibitors of Giardia lamblia fructose-1,6-bisphosphate aldolase. 0.71% of 290,000 active. Potency, µM (series often up to 59.6 µM), inactives show at the highest dose activity, negative = inhibition, actives largely listed as inhibitors. purified Giardia FBPA. A8B2U2; further: potency means the concentration at half of the fitted maximal effect; on the % scale 0 is the no-effect control and ±100 the full control effect; nearly all actives have a fitted effect of over 55% in size
#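 40 nM FBPA preincubated 10 min at RT with compound (up to 57.5 uM final), then substrate plus GAPDH/TPI/NAD/arsenate coupling and diaphorase/resazurin added. Fluorescence read after 20 min at RT, 525/598 nm.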
# Shiga toxin inh = inhibitors of Shiga toxin in Vero cells. AID 2315. inhibition, % at 38.7 µM. Vero cells, Shiga toxin protein synthesis inhibition reporter. 9.2% of 290,000 active; in the data active means inhibition mostly above about 28%, no sharp cut-off; inactive means mostly below about 43%; further: 0% is about no effect
# RE007 growth inh = less growth of the S. pombe RE007 Vpr strain | AID 651644 | S. pombe RE007 Vpr strain, BacTiter-Glo ATP luminescence, 24 h | 0.21% of 360,000 active | Potency, µM (series often up to 92.2 µM), for inactives: top-dose activity change, negative = less growth, usual class: inhibitors; active means well fitted falling curve with a large enough effect; inconclusive means small, poorly fitted or top-dose-only effect; inactive means no such curve, though single readings can be large or run the other way; further: potency means the concentration at half of the fitted maximal effect; on the % scale 0 is the no-effect control and ±100 the full control effect; nearly all actives have a fitted effect of over 50% in size
#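 Fission yeast RE007 carrying one integrated HIV-1 vpr copy, seeded at OD 0.01 in PMG+AL medium with 23 nL pinned compound. Grown 24 h at 30 degrees; viability read by BacTiter-Glo luminescence after 5 min.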
# The depositor's hits bear a star; ? = inconclusive; . = no result given; + = active, no number; [ ] = remark or other dose. The sample as a whole holds a higher share of hits than the screen did. Unless noted, the call rests on the fitted dose curve; in most records, active means well fitted curve in the direction sought with a large enough effect; inconclusive means small, poorly fitted or top-dose-only effect, or another doubt; inactive means no such curve, though single readings can be large; an effect the other way counts as inactive or inconclusive.
SMILES,TbPYK inhibitor,LmPK inhibitor,Cycloheximide cs,FBPA Giardia inh,Shiga toxin inh,RE007 growth inh
COc1cccc(N2CCN(C(=O)CN3C(=O)COc4ccc(S(=O)(=O)N5CCC(C)CC5)cc43)CC2)c1,3%,.,.,.,.,.
c1csc(-c2nc3ccccc3[nH]2)c1,1%,?,36*,-7%,65*,-8%
CCOc1ccc(CNC(=O)c2cc3c(=O)n(Cc4cccs4)ccc3nc2C)cc1,-12%,.,.,.,.,.
CN1CCc2ccc(NC(=O)c3ccc(C(F)(F)F)cc3)cc2C1,-1%,-4%,14*,-13%,25*,44%
CCOC(=O)C1(Cc2cccc(Cl)c2)CCCN(C(=O)C(C)(C)C)C1 (configuration not stated),-1%,-1%,27*,1%,45,5%
O=C(/C=C/c1ccccc1Cl)NCCc1ccc(F)cc1,-2%,3%,24*,1%,93*,-1%
O=C(NCc1nc(-c2ccc(C(F)(F)F)cc2)no1)c1cccs1,-1%,0%,8.2*,-16%,18,-12%
Cc1ccc(Cl)cc1N1CCN(C(=O)CCCCCn2c(=O)[nH]c3ccccc3c2=O)CC1,0%,.,.,.,.,.
CCOC(=O)Cc1csc(NC(=S)NC(=O)c2ccccc2C)n1,-4%,-5%,1,?,-7,-8%
Cc1nc(SCc2ccccc2C)n[nH]1,-3%,-4%,19*,-9%,+,-14%
O=C(NC(=S)Nc1ccc(O)cc1)c1ccccc1Cl,4%,-4%,34*,-7%,48,-2%
CN(C(=O)CCc1nc(-c2ccccc2F)no1)c1ccccc1,3%,4%,41*,1%,98*,4%
CN1C(=O)[C@H]2[C@@H](/C=C/c3ccccc3)N3C(=O)CN(Cc4ccccn4)C(=O)[C@@]3(C)[C@H]2C1=O,-4%,-11%,1,-5%,2,9%
Cc1cccc(C)c1OCc1cc(C(=O)NCC2CC2)no1,1%,-5%,10*,.,88,10%
CC(C)NC(=S)N/N=C/c1c[nH]c2ccccc12,-2%,1%,18*,3%,29*,-9%
O=C(CCNC(=O)c1ccccc1Cl)NCC1COc2ccccc2O1 (configuration not stated),-1%,.,.,.,.,5%
O=C(Nc1ccc(C(=O)N2CCCCC2)cc1)C1=CSCCO1,-24%,?,28*,.,84*,-18%
CC(C)NC(=O)c1ccc(Cn2c(SCC(N)=O)nc3ccccc3c2=O)cc1,-2%,.,.,.,.,.
CN(C)S(=O)(=O)Oc1cccc(C(=O)Nc2ccc(Cl)cc2)c1,1%,3%,45*,-15%,153*,3%
CCCNC(=O)CSc1c2c(nc3ccc(Cl)cc13)CCCC2,-7%,.,.,.,.,.
CCCn1c(=O)[nH]c(=O)c2c(C(=O)OCC)cc(-c3cccs3)nc21,-5%,9%,31*,-5%,44*,1%
C/C=C/c1ccc(OCC(=O)Nc2ccc(C(N)=O)cc2)c(OC)c1,-12%,0%,1,9%,-6,3%
CCOC(=O)CCCc1ccc(/C(C)=N/NC(=S)NC)cc1,3%,0%,-2,-9%,-12,-9%
COc1cc(Cl)ccc1OCc1cc(C(=O)N(C)Cc2nnc(C)o2)no1,-7%,-1%,35*,.,17,-1%
O=C(CCc1nc2cccnc2n1Cc1cccs1)Nc1cccc(Cl)c1,0%,.,.,.,.,.
SMILES,TbPYK inhibitor,LmPK inhibitor,Cycloheximide cs,FBPA Giardia inh,Shiga toxin inh,RE007 growth inh
COc1ccccc1C1=Nn2c(nnc2-c2ccccc2O)SC1,.,.,6,-4%,-1,.
O=C(/C=C/c1cccc([N+](=O)[O-])c1)NCCSc1ccccc1,-8%,0%,17*,-3%,15,-10%
COC(=O)c1ccc(Nc2ncnc3c2cnn3-c2ccccc2)cc1,0%,.,.,.,.,.
COc1ccc(NC(C)=[N+](C)CCNS(=O)(=O)c2ccc(Cl)cc2)cc1Cl,-4%,-9%,16*,-6%,21,6%
CCN(CC)c1cc(C)c2cc(NC(=O)c3ccccc3F)ccc2n1,3%,0%,16*,6%,22,-6%
Cc1cc(=O)oc2cc(OCC(=O)c3ccccc3)ccc12,-4%,0%,17*,5%,20,17%
O=C(N/N=C/c1cc([N+](=O)[O-])ccc1O)C12CC3CC(CC(C3)C1)C2,-1%,12%,25*,9%,20,-11%
O=c1c2ccccc2nc(-c2ccccc2)n1-c1ccccc1,3%,-1%,0,6%,-3,10%
Cc1ccc(OCc2cc(C(=O)NCC3COCCO3)no2)cc1C (configuration not stated),9%,0%,41*,.,42*,-1%
Cc1cc(NC(=O)c2cc(-c3cccc(OCC(C)C)c3)nc3ccccc23)no1,32%,0%,-1,.,-19,2%
Cn1c(=O)c2c(nc(N3CCOCC3)n2Cc2ccc(Br)cc2)n(C)c1=O,-4%,.,.,.,.,.
CCOC(=O)N1CCN(C(=O)CCn2nc(-c3ccc(Cl)cc3)ccc2=O)CC1,-2%,-3%,-3,0%,-13,4%
c1ccc(-c2nnc(-c3ccccn3)nn2)nc1,-9%,.,.,.,.,3%
Cc1ccc(NC(=O)CCC(=O)N2Cc3ccccc3Oc3ncccc32)cc1,2%,.,.,.,.,.
O=C(NCCc1ccccc1F)c1cccc2cccnc12,0%,-6%,52*,-10%,82*,-5%
O=C1NC(c2ccc(O)cc2)Nc2ccccc21 (configuration not stated),0%,0%,13*,-4%,16,6%
c1ccc(CCCCc2ccccn2)cc1,1%,.,.,.,.,5%
O=C(O)c1ccc(-c2ccccn2)s1,-11%,-2%,45*,8%,29*,27%
O=C(CN1CCCC1)N1c2ccccc2C=Cc2ccccc21,2%,-9%,-2,-5%,14,-1%
O=C(/C=C/c1ccco1)N1CCC(Cc2ccccc2)CC1,-18%,0%,26*,-3%,84*,12%
COc1ccc(NC(=O)c2cccs2)cc1O,-8%,-13%,58*,-2%,70*,1%
COc1ccc(OC)c(N2C(=O)/C(=C/c3ccco3)C(=O)NC2=S)c1,?,-13%,-5,?,-2,-2%
COc1cc(OC)c(OC)cc1C=O,8%,.,.,1%,.,-16%
CCCOC(=O)c1ccc(-c2ccc(C=O)o2)cc1,2%,-3%,44*,-13%,139*,-16%
CCC(=O)Nc1ccc2nc(C3CC3)n(Cc3ccc(C(C)(C)C)cc3)c(=O)c2c1,-21%,1%,57*,5%,90*,-13%

# Screens (PubChem BioAssay)
